# Active and inactive are the calls of the source.
# Experiments:
# [1] = test system: Plasmodium falciparum Sir2 (PF13_0152, Sir2A); experiment: Plasmodium falciparum Sir2A binding compounds – biochemical, small-molecule microarray, 635 nm fluorescence, primary screen (AID 1098); details: fluorescence 635 nm, higher = more signal;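 further: score merges spot fluorescence intensity with its signal-to-noise ratio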
# [2] = probe aDKK1 binding to arrayed compounds – biochemical, biotinylated probe, 635/667 nm fluorescence, primary screen (AID 1099); details: small-molecule microarray, higher = more signal;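 further: score merges 667nm spot fluorescence with signal to noise across triplicate slides; reference of the scale not given here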
# [3] = probe aCHRDL2 binding to arrayed compounds – biochemical, biotinylated probe, 635/667 nm fluorescence, primary screen (AID 1100); details: small-molecule microarray, higher = more signal
# [4] = change in splice reporter luminescence, either direction, cell-based, HEK293, spliceosome inhibition project, primary screen (AID 1101); details: HEK293 splicing luciferase reporter, 24 h, higher = more signal, called active from +8 up or from −8 down;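 further: HEK293 cells carrying a splicing-competent luciferase reporter gene; test concentration not given here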
# [5] = target: Fibroblast growth factor 10 (Homo sapiens) (UniProt O15520); experiment: compounds binding fibroblast growth factor 10 – biochemical, small-molecule microarray, 635 nm fluorescence, primary screen (AID 1102); details: FGF10 binding, fluorescence 635 nm, higher = more signal
# Sequence of Fibroblast growth factor 10 (Homo sapiens) (O15520 whole entry, looked up): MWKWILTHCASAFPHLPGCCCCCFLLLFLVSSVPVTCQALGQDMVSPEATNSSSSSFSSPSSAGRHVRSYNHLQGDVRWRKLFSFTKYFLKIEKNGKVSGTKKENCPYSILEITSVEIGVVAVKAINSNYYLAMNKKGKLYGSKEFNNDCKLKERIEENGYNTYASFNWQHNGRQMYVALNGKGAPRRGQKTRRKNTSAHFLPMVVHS
# [6] = test system: glycogen synthase kinase-3 (GSK3A per assay name; protocol says GSK3B); experiment: compounds binding glycogen synthase kinase-3 – biochemical, small-molecule microarray, 635 nm fluorescence, GSK3A, primary screen (AID 1103); details: fluorescence 635 nm, higher = more signal; further: the record names both GSK3A and GSK3B
# [7] = target: Epidermal growth factor receptor (Homo sapiens) (UniProt P00533); experiment: compounds binding epidermal growth factor receptor – biochemical, small-molecule microarray, 635 nm fluorescence, primary screen (AID 1104); details: EGFR binding, higher = more signal;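 further: score merges 667 nm emission intensity with spot signal to noise over triplicate slides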
# Sequence of Epidermal growth factor receptor (Homo sapiens) (P00533 whole entry, looked up): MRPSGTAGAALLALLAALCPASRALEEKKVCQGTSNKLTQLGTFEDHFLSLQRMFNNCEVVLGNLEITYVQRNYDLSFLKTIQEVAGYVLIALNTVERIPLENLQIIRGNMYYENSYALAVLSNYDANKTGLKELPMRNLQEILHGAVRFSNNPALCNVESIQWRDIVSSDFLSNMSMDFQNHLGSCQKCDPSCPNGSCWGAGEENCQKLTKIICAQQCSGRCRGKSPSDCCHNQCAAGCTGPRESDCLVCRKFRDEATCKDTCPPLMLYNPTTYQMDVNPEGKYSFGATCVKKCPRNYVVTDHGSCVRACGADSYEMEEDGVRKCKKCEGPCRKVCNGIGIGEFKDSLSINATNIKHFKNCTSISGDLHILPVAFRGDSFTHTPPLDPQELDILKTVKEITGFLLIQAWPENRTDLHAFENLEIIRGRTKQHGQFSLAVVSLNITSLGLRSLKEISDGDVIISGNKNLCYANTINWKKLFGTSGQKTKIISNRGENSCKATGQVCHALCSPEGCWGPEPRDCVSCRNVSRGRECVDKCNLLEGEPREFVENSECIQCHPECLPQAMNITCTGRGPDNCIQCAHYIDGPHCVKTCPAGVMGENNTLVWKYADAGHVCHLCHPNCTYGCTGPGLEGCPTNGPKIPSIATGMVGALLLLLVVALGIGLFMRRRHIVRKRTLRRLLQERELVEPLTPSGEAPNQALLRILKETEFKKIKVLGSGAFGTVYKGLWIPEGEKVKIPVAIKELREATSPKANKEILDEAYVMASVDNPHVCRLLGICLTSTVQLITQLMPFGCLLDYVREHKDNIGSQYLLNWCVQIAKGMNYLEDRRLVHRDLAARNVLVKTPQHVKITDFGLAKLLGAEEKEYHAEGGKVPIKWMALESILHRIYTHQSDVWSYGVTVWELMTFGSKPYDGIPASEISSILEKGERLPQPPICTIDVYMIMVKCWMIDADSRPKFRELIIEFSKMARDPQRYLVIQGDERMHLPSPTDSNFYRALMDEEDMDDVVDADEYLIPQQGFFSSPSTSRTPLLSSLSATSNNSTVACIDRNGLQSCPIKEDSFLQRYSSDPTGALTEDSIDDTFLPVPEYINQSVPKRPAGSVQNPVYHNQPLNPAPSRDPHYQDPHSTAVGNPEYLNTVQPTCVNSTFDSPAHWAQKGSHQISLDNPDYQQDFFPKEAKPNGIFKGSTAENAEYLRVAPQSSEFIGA
# [8] = target: Follistatin-related protein 3 (Homo sapiens) (UniProt O95633); experiment: compounds binding follistatin-related protein 3 – biochemical, small-molecule microarray, 635 nm fluorescence, primary screen (AID 1105); details: FSTL3 binding, higher = more signal;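 further: score merges emission near 667 nm and signal to noise per printed spot across three slides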
# Sequence of Follistatin-related protein 3 (Homo sapiens) (O95633 whole entry, looked up): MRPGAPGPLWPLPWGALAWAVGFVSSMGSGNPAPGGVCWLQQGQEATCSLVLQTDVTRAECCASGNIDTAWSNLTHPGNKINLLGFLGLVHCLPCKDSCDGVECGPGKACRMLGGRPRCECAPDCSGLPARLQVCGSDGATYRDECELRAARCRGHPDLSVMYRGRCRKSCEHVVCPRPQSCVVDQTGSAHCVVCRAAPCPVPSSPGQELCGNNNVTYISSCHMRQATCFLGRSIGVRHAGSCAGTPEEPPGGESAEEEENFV
# [9] = target: Dickkopf-related protein 1 (Homo sapiens) (UniProt O94907); experiment: small molecules binding DKK1 protein – biochemical, small-molecule microarray, 635 nm fluorescence scan, primary screen (AID 1106); details: higher = more signal;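 further: score merges emission near 667 nm with signal to noise over three replicate slides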
# Sequence of Dickkopf-related protein 1 (Homo sapiens) (O94907 whole entry, looked up): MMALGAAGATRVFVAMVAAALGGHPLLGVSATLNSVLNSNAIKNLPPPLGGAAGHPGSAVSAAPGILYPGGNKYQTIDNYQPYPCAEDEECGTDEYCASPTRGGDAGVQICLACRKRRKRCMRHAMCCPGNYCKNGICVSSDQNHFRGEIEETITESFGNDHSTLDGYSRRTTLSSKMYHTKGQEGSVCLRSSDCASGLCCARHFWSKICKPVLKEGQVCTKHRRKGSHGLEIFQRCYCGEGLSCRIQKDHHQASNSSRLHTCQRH
# [10] = test system: Inhibin beta A chain (activin A); experiment: small molecules binding activin A – biochemical, small-molecule microarray, 635 nm fluorescence scan, primary screen (AID 1107); details: INHBA, higher = more signal;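 further: mouse activin A protein probed at 4.33 µg/mL on printed slides; score merges bound-protein fluorescence near 667 nm with spot signal-to-noise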
Compound,composite z-score [1],composite z-score [2],composite z-score [3],z-score [4],composite z-score [5],composite z-score [6],composite z-score [7],composite z-score [8],composite z-score [9],composite z-score [10]
C=C(COC)/C(=C/C[C@H](OC(=O)c1ccncc1)c1ccc(OCCO)cc1)c1cc(C(=O)OC)ccc1OC,0.674,0.17,0.118,-0.767 (inactive),1.47,0.32,-0.0503,0.967,0.8,1.04
COc1ccc(CCNC(=O)[C@@H]2c3ccccc3C(=O)N(CC34CC5CC(CC(C5)C3)C4)[C@H]2c2ccc(CO)cc2)cc1,0.959,-0.0038,0.309,-1.02 (inactive),1.06,0.406,0.277,0.644,0.323,0.64
CC(=O)c1ccc(C(O)C2C=CC3C(=O)N(C)C(=O)C3N2NC(=O)OC(C)(C)C)cc1 (stereo not given),1.44,0.86,0.948,1.66 (inactive),1.17,0.944,-0.499,0.425,-0.698,-0.149
CN(C)C(=O)[C@]1(Cc2ccccc2)N=C(c2ccc(OCCCO)cc2)O[C@@H]1c1ccccc1,0.747,0.129,0.624,-0.012 (inactive),1.13,1.29,-0.515,0.289,-0.698,0.231
C=CCC(OC(C)=O)[C@@H]1[C@@H](N(Cc2ccc(-c3ccccc3)cc2)C(=O)c2cccc3ccccc23)c2cc(OCCCO)ccc2N1C(=O)c1ccc2ccccc2c1 (stereo not given in full),-0.859,1.11,-0.0972,-0.686 (inactive),0.256,0.201,-0.0576,0.5,-0.19,1.08
C[C@]1(C(=O)NCC(F)(F)F)c2ccccc2C(=O)N(Cc2ccc(OC(F)(F)F)cc2)[C@H]1c1ccc(CO)cc1,1.34,-0.0378,0.0314,-0.24 (inactive),0.155,-0.507,0.179,-0.345,0.0106,0.19
Cc1c(-c2ccc(-c3ccc(Cl)c(Cl)c3)o2)nc(-c2ccccc2)c2c1CO[Si]2(C(C)C)C(C)C,0.872,-0.186,0.11,2.11 (inactive),0.316,-0.449,-0.532,-0.382,-0.234,0.938
[N-]=[N+]=NCc1ccccc1C[C@@]1(C(=O)O)N=C(c2ccc(OCCCO)cc2)O[C@@H]1c1ccccc1CN=[N+]=[N-],0.705,0.317,0.779,-0.806 (inactive),1.15,0.577,-0.227,0.814,0.31,0.69
CC1CC/C=C\[C@H]2OC34C=CCN(c5ccc(Cl)cc5)C(=O)[C@H]3N(CCCO)C(=O)[C@]4(C)C2C(=O)O1 (stereo not given in full),0.312,-0.0782,0.717,0.453 (inactive),-1.32,-1.28,-1.1,-0.949,-1.42,0.596
CCOC(=O)C[C@H]1[C@H](OC(=O)c2ccc(C(=O)c3ccccc3)cc2)[C@@H](NC(=O)c2ccc3ccccc3c2)c2cc(OCCCO)ccc2N1C(=O)c1ccc2ccccc2n1,0.608,0.124,0.0404,-0.372 (inactive),0.388,0.712,0.598,0.624,0.713,0.676
CCOC(=O)C[C@H]1[C@H](OC(=O)c2ccc(-c3ccccc3)cc2)[C@@H](NC(=O)CC(C)C)c2cc(OCCCO)ccc2N1C(=O)Cc1ccc(OC)cc1,-0.146,0.448,0.624,-0.463 (inactive),0.22,0.0434,-0.263,-0.195,-0.204,-0.353
CC(C)(C)OC(=O)CC[C@]1(C(=O)N2CCOCC2)N=C(c2ccc(OCCCO)cc2)O[C@H]1c1ccccc1CN=[N+]=[N-],1.61,0.528,0.885,-0.371 (inactive),1.4,1.32,-0.0261,1.08,-0.0465,0.543
COc1ccccc1CN1C(=O)c2ccccc2[C@@H](C(=O)NCCCN(C)C)[C@@H]1c1ccc(CO)cc1,1.31,0.503,-0.205,-0.0655 (inactive),0.0373,-0.841,-0.127,-0.235,0.271,0.545
O=C1NC(=O)C2C1C=CC(C(O)c1cccc(O)c1)N2Nc1ccc(Cl)cc1Cl (stereo not given),-0.195,0.454,0.815,1.16 (inactive),0.0046,-0.607,-0.531,-0.358,-0.555,0.519
CC(C)C[C@H]1NC(=O)[C@@]23C(=O)N[C@@H](Cc4ccccc4)C2[C@H](C)[C@@]2(C)O[C@H]2C3/C=C/C/C=C\CNC(=O)[C@@H]2CCCN2C1=O (stereo not given in full),0.903,-0.244,-0.575,0.091 (inactive),0.815,0.47,0.139,0.572,0.668,0.918
CCN(CC)c1ccc(N2CC=CC34O[C@@H]5C=CCOC(=O)[C@@H]5[C@H]3C(=O)N(CCCO)[C@@H]4C2=O)cc1 (stereo not given in full),0.481,-0.464,0.0573,-1.6 (inactive),-0.946,-1.11,-0.853,-0.69,-0.901,1.65
CN(C)CCCCNC(=O)[C@H]1C[C@H]2C(=O)N[C@@H](Cc3ccccc3)C(=O)N2[C@H]1c1cccc(OCCO)c1,1.2,-0.336,0.336,-1.9 (inactive),-0.407,-1.51,0.0459,0.198,0.574,-0.272
COCCCNC(=O)[C@@H]1c2ccccc2C(=O)N(C2CCCCC2)[C@H]1c1ccc(CO)cc1,1.2,0.164,0.864,0.0373 (inactive),-0.779,-1.82,-1.22,-0.849,-1.54,-0.0501
COCCOC(=O)N1C(=O)[C@@]2(c3cc(C#CCCO)ccc31)[C@H](c1ccc(O)cc1)N1[C@H](c3ccccc3)[C@H](c3ccccc3)OC(=O)[C@H]1[C@@H]2C(=O)N1CCc2cc(OC)c(OC)cc2C1,1.16,0.058,0.342,0.305 (inactive),1.39,1.31,0.878,1.44,0.993,1.01
COc1ccc(CCNC(=O)[C@@]2(Sc3ccc(C)cc3)CC(=O)N(C(C)C)[C@@H]2c2ccc(CO)cc2)cc1,1.41,0.0055,0.983,0.239 (inactive),-0.855,-0.897,-2.03,-1.45,-2,-0.87
COc1ccc([Si](C)(C)[C@H]2[C@H](CCn3cc([C@H](O)c4ccccc4)nn3)O[C@@]3(C(=O)N(C)c4c(Br)cc(C)cc43)[C@@H]2C)cc1,-0.34,-0.189,0.387,-0.923 (inactive),0.574,0.0322,-0.597,-0.499,0.335,0.227
CO[C@H]1O[C@H](CO)[C@@H](OC(=O)Nc2ccc3c(c2)OCO3)[C@@H]2OC(=O)[C@@H](Cc3ccccc3)C/C=C/C[C@H](Cc3ccccc3)C(=O)O[C@@H]12,0.915,0.0902,0.259,0.216 (inactive),1.39,0.708,0.342,0.817,0.401,0.996
C=C(CCCC)C(=O)CC[C@H](OC(=O)c1cccnc1)c1ccc(CO)o1,1.3,-0.013,-0.519,0.981 (inactive),1.13,1.17,0.266,1.3,1.36,1.19
COC(=O)[C@]1(CO)N=C(c2ccc(OCCCO)cc2)O[C@@H]1c1ccccc1CN=[N+]=[N-],0.853,0.109,0.292,0.706 (inactive),0.0716,0.421,-0.237,0.0239,0.102,0.193
C=C(CCCC)C(=O)CC[C@H](OC(C)=O)c1ccccc1OCCO,1.51,-0.179,-0.123,1.77 (inactive),0.633,-0.783,0.333,0.467,0.513,0.491
CCCCN1CC=CC23O[C@@H]4C=CCOC(=O)[C@@H]4[C@H]2C(=O)N(C(CO)C(C)C)[C@@H]3C1=O (stereo not given in full),-0.662,-0.353,-0.476,-0.116 (inactive),-0.372,-0.13,-0.759,0.0236,0.185,0.843
O=C1O[C@H](c2ccccc2)[C@H](c2ccccc2)N2[C@H]1[C@@H](C(=O)NC[C@H](O)c1ccccc1)[C@]1(C(=O)Nc3ccc(C#CCCO)cc31)[C@H]2c1ccccc1OCCO,1.51,-0.232,0.558,0.0927 (inactive),0.458,-0.495,-0.297,0.577,-0.515,0.205
O=C1N(Cc2ccccc2)c2ccccc2[C@H]2OC(c3ccc(OCCCO)cc3)=N[C@@]12Cc1ccccc1,1.53,0.655,0.794,-0.385 (inactive),1.16,1.29,0.279,0.582,0.194,0.925
